Inconclusive results are not listed. Active and inactive are the calls of the source. How the source made its calls: active means hit-call score of the fitted dose curve at least 0.9, where 1 is the maximum; inconclusive means response in the unintended direction; inactive means score below 0.9.
These molecules were tested against Hepatocyte nuclear factor 4-alpha (Homo sapiens) (UniProt P41235) (assay: ATG_HNF4a_TRANS: Attagene TRANS-FACTORIAL HepG2 Assay for human Hepatocyte Nuclear Factor 4 alpha (HNF4a) (AID 2282982)). Details: HepG2 HNF4a transactivation reporter, mRNA readout.
Chain of Hepatocyte nuclear factor 4-alpha (Homo sapiens) (P41235 whole entry, looked up): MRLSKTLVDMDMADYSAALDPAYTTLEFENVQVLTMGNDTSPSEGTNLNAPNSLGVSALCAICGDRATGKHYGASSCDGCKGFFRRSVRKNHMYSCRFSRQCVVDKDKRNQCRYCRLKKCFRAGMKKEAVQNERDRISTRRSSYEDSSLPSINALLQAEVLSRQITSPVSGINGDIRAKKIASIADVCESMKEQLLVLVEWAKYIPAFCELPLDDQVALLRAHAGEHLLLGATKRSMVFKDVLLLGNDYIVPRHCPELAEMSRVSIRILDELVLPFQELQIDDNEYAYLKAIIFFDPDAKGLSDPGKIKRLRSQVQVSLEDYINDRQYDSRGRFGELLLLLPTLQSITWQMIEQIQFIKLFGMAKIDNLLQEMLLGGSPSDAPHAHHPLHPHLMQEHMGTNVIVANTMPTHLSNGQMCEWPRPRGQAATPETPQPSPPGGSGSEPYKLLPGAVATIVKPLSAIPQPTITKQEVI
Description: ATG_TRANS is a cell-based, multiplexed-readout assay that uses HepG2, a human liver cell line, with measurements taken at 24 hours after chemical dosing in a 24-well plate.ATG_HNF4a_TRANS is one of 30 assay component(s) measured or calculated from the ATG_TRANS assay. It is designed to make measurements of mRNA induction, a form of inducible reporter, as detected with fluorescence intensity signals by Reverse transcription polymerase chain reaction (RT-PCR) and Capillary electrophoresis technology.Data from the assay component ATG_HNF4a_TRANS was analyzed into 1 assay endpoint. This assay endpoint, ATG_HNF4a_TRANS, was analyzed in the positive analysis fitting direction relative to DMSO as the negative control and baseline of activity. Using a type of inducible reporter, measures of mRNA for gain-of-signal activity can be used to understand the reporter gene at the transcription factor-level as they relate to the gene HNF4A. Furthermore, this assay endpoint can be referred to as a primary readout, because this assay has produced multiple assay endpoints where this one serves a reporter gene function. To generalize the intended target to other relatable targets, this assay endpoint is annotated to the nuclear receptor intended target family, where the subfamily is orphan.
Human liver HepG2 cells are transiently transfected with multiple reporter transcription units (MRTUs) in 6-well plates using FuGene 6 reagent (Roche; 3 ml FuGene/1 mg DNA). The MRTU constructs are regulated by a cis-regulating element (promoter). […] A major difference between the CIS and TRANS system is that in CIS activities of endogenous TFs are measured, whereas the TRANS assay evaluates changes in activities of exogenous, chimeric NR-Gal4 proteins. […] At the end of 24 hour incubation, total RNA was isolated using TriZol reagent (Invitrogen). The isolated RNA is then reverse-transcribed using oligo(dT) primer and Mo-MLV reverse transcriptase (Invitrogen) with DNAse I (Ambion) treatment for 30 min. The one-tenth of the produced cDNA was amplified by PCR using Taq DNA polymerase (Invitrogen) and two reporter sequence-specific primers. The PCR products were fluorescently labeled by primer extension with 6-arboxyfluorescein (6-FAM) 5'-labeled reporter sequence-specific primer (2 min at 95 C, 20 s at 68 C and 10 min at 72 C) and these products were digested with 5U of HpaI (New England Biolabs) for 2h at 37 C. The fragments were purified using Qiaquick PCR columns (Qiagen), analyzed on an ABI 3130xL genetic analyzer (Applied Biosystems) with peak positions identified by using a set of X-rhodamine (ROX)-labeled MapMarker1000 molecular weight standards (BioVentures). The raw capillary electrophoresis data was processed using Attagraph software (Attagene).
`CC[N+](C)(CC)CC` was tested, and the outcome was “inactive”. `Oc1ccc2cc(SSc3ccc4cc(O)ccc4c3)ccc2c1` was tested, and the outcome was “inactive”. With `N#Cc1ccc(CC(=O)c2cccc(C(F)(F)F)c2)cc1` the outcome was “inactive”. In the case of `CCCCC(CC)COC(C)=O` (stereo not given), the outcome was “inactive”. `C=COCCOCCOC=C` was tested, and the outcome was “inactive”. With `C=C(C)C1CC=C(C)C(=O)C1` (stereo not given) the outcome was “inactive”. `CCOc1ccc(N=Nc2ccc(C=Cc3ccc(N=Nc4ccc(OCC)cc4)cc3S(=O)(=O)O)c(S(=O)(=O)O)c2)cc1` was tested, and the outcome was “inactive”. With `CC(=O)O[C@@H]1C[C@@H]2CC[C@@]1(C)C2(C)C` the outcome was “inactive”. For `CCCCCCOC(=O)C(C)C`, the outcome was “inactive”. In the case of `CCCCC1CCC(O)CC1` (stereo not given), the outcome was “inactive”. For `Cc1ccc2c(c1)C(=O)OC2=O`, the outcome was “inactive”. For `Nc1ccn([C@H]2CS[C@@H](CO)O2)c(=O)n1`, the outcome was “inactive”. In the case of `CC(=O)C(C)O` (stereo not given), the outcome was “inactive”. With `CCCCCCCCCC(=O)OC` the outcome was “inactive”. With `CC(=O)O[C@@H]1CC2CCC1(C)C2(C)C` (stereo not given in full) the outcome was “inactive”. For `CCc1cc(Cc2cc(CC)cc(C(C)(C)C)c2O)c(O)c(C(C)(C)C)c1`, the outcome was “inactive”. In the case of `[Cl][Au]([Cl])[Cl]`, the outcome was “inactive”. In the case of `O=C1OC(=O)c2c(Cl)c(Cl)c(Cl)c(Cl)c21`, the outcome was “inactive”. `O=C(O)c1ccc(O)cc1` was tested, and the outcome was “inactive”. `CC=Cc1ccc(OC)c(OC)c1` was tested, and the outcome was “inactive”. In the case of `CC(C)(C)CC(C)(C)c1ccc(OCCOCC[N+](C)(C)Cc2ccccc2)cc1`, the outcome was “inactive”. `C=CCN(CC=C)CC=C` was tested, and the outcome was “inactive”. For `C[N+](C)(C)CCCCCC[N+](C)(C)C`, the outcome was “inactive”. For `CCC(Cl)C(Cl)C(Cl)CC(Cl)C(Cl)C(C)Cl` (stereo not given), the outcome was “inactive”. For `CCCCCCCC(=O)OCC(O)CO` (stereo not given), the outcome was “inactive”. With `CCCC(C)=O` the outcome was “inactive”. For `C=C1C[C@]23C[C@@]1(O)CC[C@H]2[C@@]12C=C[C@H](O)[C@@](C)(C(=O)O1)[C@H]2[C@@H]3C(=O)O`, the outcome was “inactive”. For `O=C(O)CCCCCCCCC(=O)O`, the outcome was “inactive”. For `COCCOC(=O)c1ccccc1C(=O)OCCOC`, the outcome was “inactive”. In the case of `c1ccc2[nH]cnc2c1`, the outcome was “inactive”. In the case of `O=C1OC2(c3ccccc31)c1ccc(O)c(Br)c1Oc1c2ccc(O)c1Br`, the outcome was “inactive”. For `COc1ccc(OC)c(N=Nc2c(O)ccc3ccccc23)c1`, the outcome was “inactive”. With `CS(C)=O` the outcome was “inactive”. In the case of `C=C(C)C(=O)OCCOC1CC2CC1C1C=CCC21` (stereo not given), the outcome was “inactive”. `CCC1(c2ccccc2)C(=O)NCNC1=O` was tested, and the outcome was “inactive”. With `CN(C)C(=S)SC(=S)N(C)C` the outcome was “inactive”. `CCC(C)c1cc([N+](=O)[O-])cc([N+](=O)[O-])c1OC(=O)OC(C)C` (stereo not given) was tested, and the outcome was “inactive”. In the case of `CCOC(=O)COC(=O)c1cc(Oc2ccc(C(F)(F)F)cc2Cl)ccc1[N+](=O)[O-]`, the outcome was “inactive”. With `CN1C(=O)c2ccccc2C1=O` the outcome was “inactive”. With `CCN(CCN)c1cccc(C)c1` the outcome was “inactive”.

Reference: PubChem BioAssay (EPA / NIEHS)
